# Entries with a potency or affinity are not part of this list. Activity calls are given as the source filed them.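 How the source made its calls: active means compounds lowering viability with a fitted half-maximal potency at or below twice the top tested dose; inconclusive means flat fit showing 30 to 70% loss, or poor fit; inactive means the rest.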
# Experiment: melanocyte viability loss, MITF-dependent cells, cell-based, plate reader, dry powder, cytotoxicity control, dose response (AID 651920)
row,SMILES,outcome
1,CC(C)N1CCN(C2=C(Nc3ccc(F)cc3F)C(=O)c3ccccc3C2=O)CC1,inactive
2,NC1=C(NS(=O)(=O)c2cccs2)C(=O)c2ccccc2C1=O,inactive
3,O=C1C(Nc2cccc(Cl)c2)=C(N2CCCC2)C(=O)c2ccccc21,inactive
4,CC(C)N1CCN(C2=C(Nc3ccc(F)cc3)C(=O)c3ccccc3C2=O)CC1,inactive
5,Cc1ccc(NC2=CC(=O)c3ccccc3C2=O)cc1,inactive
6,CCN1CCN(C2=C(Nc3ccc(F)cc3F)C(=O)c3ccccc3C2=O)CC1,inactive
7,NC1=C(NS(=O)(=O)c2ccc(Br)s2)C(=O)c2ccccc2C1=O,inactive
8,CN1CCN(C2=C(Nc3ccc(F)cc3F)C(=O)c3ccccc3C2=O)CC1,inactive
9,O=C1C(Nc2ccc(F)cc2)=C(N2CCCCC2)C(=O)c2ccccc21,inactive
10,NC1=C(NS(=O)(=O)c2ccc(Br)cc2)C(=O)c2ccccc2C1=O,inactive
11,O=C1C=C(Nc2ccccc2)C(=O)c2ccccc21,inactive
12,O=C1C(Nc2ccc(Br)cc2)=C(N2CCCCC2)C(=O)c2ccccc21,inactive
13,O=C1C(Nc2ccc(Cl)cc2)=C(N2CCCC2)C(=O)c2ccccc21,inactive
14,NC1=C(NS(=O)(=O)c2ccccc2)C(=O)c2ccccc2C1=O,inactive

# — PubChem BioAssay AID651920 (Broad Institute, 2012)
